Publication PMC7862700, “An all-to-all approach to the identification of sequence-specific readers for epigenetic DNA modifications on cytosine”

Legend:
Experiment in all cases: DAPPL (digital affinity profiling via proximity ligation, sequencing); 10 mM Tris-HCl pH 7.5, 50 mM NaCl, 1 mM DTT, 4% glycerol, room temperature, 30 min; GST-TFs on glutathione beads, 16-mer random dsDNA library, 0.1% formaldehyde crosslink after washing; high values mean tight binding
FEV = target: T1, FEV (Homo sapiens, UniProt Q99581 1-238); conditions: protein: recombinant; tags: N-terminal GST; dsDNA, one strand shown
T1 sequence: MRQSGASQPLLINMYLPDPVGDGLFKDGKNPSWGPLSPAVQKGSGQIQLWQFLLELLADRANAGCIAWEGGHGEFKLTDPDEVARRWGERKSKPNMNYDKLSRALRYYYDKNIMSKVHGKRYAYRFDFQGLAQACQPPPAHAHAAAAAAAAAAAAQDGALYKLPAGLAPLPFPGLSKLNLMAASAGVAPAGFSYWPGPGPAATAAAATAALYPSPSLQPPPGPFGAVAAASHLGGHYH
Summary of the method: (§1)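 Sequencing on an Illumina NextSeq500 followed washing, crosslinking with 0.1% formaldehyde, proximity ligation (BsaI/T4 ligase, 1 h, 37 °C) and PCR amplification of pools that had been incubated for 30 min at room temperature with 200 nmole of a random double-stranded 16-mer DNA library in Tris/NaCl/DTT/glycerol buffer. Each pool held DNA-barcoded human transcription factors, expressed in yeast as GST fusions and captured on glutathione beads, plus a tag-only sample. Binding signal is a hexamer's read frequency for a factor divided by its frequency in the tag-only sample.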

ETV5 = ETV5 (Homo sapiens, UniProt P41161 1-510); conditions: protein: recombinant; tags: N-terminal GST; dsDNA, one strand shown
Summary of the method: as §1

HSF1 = HSF1 (Homo sapiens, UniProt Q00613 1-529); conditions: protein: recombinant; tags: N-terminal GST; chain copies: 3; dsDNA, one strand shown
Summary of the method: as §1

SPIC = target: T2, SPIC (Homo sapiens, UniProt Q8N5J4 1-248); conditions: protein: recombinant; tags: N-terminal GST; dsDNA, one strand shown
T2 sequence: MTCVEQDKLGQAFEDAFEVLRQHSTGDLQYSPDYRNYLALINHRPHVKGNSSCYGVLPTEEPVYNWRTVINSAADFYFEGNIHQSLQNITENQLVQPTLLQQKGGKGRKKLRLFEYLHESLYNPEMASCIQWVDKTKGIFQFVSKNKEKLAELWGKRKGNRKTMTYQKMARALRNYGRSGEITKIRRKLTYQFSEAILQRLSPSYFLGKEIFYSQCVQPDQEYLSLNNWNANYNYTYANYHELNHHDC
Summary of the method: as §1

ELF4 = ELF4 (Homo sapiens, UniProt Q99607 1-663); conditions: protein: recombinant; tags: N-terminal GST; dsDNA, one strand shown
Summary of the method: as §1

ELK4 = target: T3, ELK4 (Homo sapiens, UniProt P28324-2 1-405); conditions: protein: recombinant; tags: N-terminal GST; dsDNA, one strand shown
T3 sequence: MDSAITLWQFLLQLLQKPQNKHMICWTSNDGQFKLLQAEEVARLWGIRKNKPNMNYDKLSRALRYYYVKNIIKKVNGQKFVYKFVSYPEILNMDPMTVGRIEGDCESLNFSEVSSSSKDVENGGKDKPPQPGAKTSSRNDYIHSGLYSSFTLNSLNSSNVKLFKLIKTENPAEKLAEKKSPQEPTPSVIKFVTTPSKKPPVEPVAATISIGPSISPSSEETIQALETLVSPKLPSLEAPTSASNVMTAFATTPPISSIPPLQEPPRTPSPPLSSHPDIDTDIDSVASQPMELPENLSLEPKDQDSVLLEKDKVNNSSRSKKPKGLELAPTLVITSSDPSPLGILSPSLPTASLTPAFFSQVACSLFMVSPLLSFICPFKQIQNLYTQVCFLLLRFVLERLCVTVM
Summary of the method: as §1

ETV2 = target: T4, ETV2 (Homo sapiens, UniProt O00321 1-342); conditions: protein: recombinant; tags: N-terminal GST; dsDNA, one strand shown
T4 sequence: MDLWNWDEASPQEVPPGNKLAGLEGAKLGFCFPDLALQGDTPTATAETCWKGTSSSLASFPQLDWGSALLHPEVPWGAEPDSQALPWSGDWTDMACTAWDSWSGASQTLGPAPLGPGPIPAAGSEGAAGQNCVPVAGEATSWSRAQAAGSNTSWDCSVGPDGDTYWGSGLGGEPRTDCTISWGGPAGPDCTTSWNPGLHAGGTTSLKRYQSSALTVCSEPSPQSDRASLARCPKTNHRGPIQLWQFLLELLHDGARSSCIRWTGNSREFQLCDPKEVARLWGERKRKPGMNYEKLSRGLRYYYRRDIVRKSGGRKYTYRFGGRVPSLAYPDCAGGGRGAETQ
Summary of the method: as §1

ELF3 = target: T5, ELF3 (Homo sapiens, UniProt P78545 1-371); conditions: protein: recombinant; tags: N-terminal GST; dsDNA, one strand shown
T5 sequence: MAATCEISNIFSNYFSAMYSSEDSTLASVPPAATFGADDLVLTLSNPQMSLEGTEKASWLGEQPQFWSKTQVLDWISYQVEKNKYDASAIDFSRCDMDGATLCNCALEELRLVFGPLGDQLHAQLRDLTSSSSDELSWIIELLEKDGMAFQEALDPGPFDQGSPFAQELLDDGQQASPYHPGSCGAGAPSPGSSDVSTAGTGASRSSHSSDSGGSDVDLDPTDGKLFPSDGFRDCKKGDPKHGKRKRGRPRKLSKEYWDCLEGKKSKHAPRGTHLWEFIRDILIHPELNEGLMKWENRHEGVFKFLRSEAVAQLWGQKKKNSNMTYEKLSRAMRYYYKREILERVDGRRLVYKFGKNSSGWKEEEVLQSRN
Summary of the method: as §1

ETV1 = ETV1 (Homo sapiens, UniProt P50549 1-477); conditions: protein: recombinant; tags: N-terminal GST; dsDNA, one strand shown
Summary of the method: as §1

ERF = target: T6, ERF (Homo sapiens, UniProt P50548 1-548); conditions: protein: recombinant; tags: N-terminal GST; dsDNA, one strand shown
T6 sequence: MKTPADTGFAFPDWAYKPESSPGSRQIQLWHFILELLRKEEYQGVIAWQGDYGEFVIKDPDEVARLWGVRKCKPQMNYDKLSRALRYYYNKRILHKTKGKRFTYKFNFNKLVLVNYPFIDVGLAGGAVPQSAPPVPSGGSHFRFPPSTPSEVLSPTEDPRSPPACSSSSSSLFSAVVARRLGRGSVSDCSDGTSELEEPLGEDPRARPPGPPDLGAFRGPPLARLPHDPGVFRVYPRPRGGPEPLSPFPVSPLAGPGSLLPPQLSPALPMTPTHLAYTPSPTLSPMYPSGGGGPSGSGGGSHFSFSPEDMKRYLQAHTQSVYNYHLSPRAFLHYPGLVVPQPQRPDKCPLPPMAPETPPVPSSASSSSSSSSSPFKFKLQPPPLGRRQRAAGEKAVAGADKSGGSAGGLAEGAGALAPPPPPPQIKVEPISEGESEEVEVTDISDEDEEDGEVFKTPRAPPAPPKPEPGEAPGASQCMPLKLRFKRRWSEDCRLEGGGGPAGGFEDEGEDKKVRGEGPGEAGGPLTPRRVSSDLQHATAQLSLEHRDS
Summary of the method: as §1

ETV3L = target: T7, ETV3L (Homo sapiens, UniProt Q6ZN32 1-361); conditions: protein: recombinant; tags: N-terminal GST; dsDNA, one strand shown
T7 sequence: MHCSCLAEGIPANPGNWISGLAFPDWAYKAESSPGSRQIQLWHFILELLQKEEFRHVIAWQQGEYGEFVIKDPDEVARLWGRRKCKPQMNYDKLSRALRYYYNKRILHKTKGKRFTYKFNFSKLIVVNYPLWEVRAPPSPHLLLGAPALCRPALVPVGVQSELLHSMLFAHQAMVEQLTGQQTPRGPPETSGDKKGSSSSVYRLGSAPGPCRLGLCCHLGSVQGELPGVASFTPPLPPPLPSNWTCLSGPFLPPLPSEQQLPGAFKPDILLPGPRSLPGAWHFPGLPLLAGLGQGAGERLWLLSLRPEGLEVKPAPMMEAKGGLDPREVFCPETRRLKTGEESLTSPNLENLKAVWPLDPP
Summary of the method: as §1

ETS2 = target: T8, ETS2 (Homo sapiens, UniProt P15036 1-469); conditions: protein: recombinant; tags: N-terminal GST; dsDNA, one strand shown
T8 sequence: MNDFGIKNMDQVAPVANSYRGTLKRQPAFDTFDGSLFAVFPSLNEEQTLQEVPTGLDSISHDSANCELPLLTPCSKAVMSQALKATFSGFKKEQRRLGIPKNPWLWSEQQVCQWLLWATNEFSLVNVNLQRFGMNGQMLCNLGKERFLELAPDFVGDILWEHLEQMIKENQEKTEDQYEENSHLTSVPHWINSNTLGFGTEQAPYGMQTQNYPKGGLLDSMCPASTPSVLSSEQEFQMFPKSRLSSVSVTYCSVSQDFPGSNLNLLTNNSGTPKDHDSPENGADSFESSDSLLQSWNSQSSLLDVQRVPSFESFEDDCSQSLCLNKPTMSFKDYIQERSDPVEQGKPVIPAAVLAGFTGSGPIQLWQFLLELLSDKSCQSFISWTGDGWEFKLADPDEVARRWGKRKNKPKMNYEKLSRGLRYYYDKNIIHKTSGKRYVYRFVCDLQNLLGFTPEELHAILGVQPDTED
Summary of the method: as §1

SPDEF = target: T9, SPDEF (Homo sapiens, UniProt O95238 1-335); conditions: protein: recombinant; tags: N-terminal GST; dsDNA, one strand shown
T9 sequence: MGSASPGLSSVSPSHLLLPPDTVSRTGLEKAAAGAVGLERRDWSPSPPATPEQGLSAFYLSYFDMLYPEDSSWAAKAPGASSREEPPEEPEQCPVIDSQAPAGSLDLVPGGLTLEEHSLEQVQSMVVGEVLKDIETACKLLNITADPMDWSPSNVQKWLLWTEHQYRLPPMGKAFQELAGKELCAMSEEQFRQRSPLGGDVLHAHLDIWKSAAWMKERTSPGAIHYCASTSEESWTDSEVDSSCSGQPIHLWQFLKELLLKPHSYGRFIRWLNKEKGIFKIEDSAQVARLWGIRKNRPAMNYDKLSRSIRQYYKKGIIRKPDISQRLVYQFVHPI
Summary of the method: as §1

ETV7 = target: T10, ETV7 (Homo sapiens, UniProt Q9Y603 1-341); conditions: protein: recombinant; tags: N-terminal GST; dsDNA, one strand shown
T10 sequence: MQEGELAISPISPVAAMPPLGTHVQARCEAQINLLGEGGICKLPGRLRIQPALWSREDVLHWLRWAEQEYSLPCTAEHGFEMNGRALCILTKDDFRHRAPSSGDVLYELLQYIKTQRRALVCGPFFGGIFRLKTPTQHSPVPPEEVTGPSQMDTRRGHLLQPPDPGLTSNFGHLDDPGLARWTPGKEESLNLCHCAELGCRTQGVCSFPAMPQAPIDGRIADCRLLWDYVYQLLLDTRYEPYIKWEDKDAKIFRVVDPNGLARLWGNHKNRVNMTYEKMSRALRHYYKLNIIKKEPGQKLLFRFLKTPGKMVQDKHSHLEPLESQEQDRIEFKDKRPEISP
Summary of the method: as §1

ELF5 = target: T11, ELF5 (Homo sapiens, UniProt Q9UKW6-2 1-255); conditions: protein: recombinant; tags: N-terminal GST; dsDNA, one strand shown
T11 sequence: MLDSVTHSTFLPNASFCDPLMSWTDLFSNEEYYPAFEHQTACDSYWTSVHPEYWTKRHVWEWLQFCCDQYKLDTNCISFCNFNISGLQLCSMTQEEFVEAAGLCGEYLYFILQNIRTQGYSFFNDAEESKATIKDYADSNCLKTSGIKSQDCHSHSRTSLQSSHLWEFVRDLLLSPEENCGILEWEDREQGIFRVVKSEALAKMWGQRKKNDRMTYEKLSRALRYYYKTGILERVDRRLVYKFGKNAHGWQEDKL
Summary of the method: as §1

ETV3 = target: T12, ETV3 (Homo sapiens, UniProt P41162-2 1-143); conditions: protein: recombinant; tags: N-terminal GST; dsDNA, one strand shown
T12 sequence: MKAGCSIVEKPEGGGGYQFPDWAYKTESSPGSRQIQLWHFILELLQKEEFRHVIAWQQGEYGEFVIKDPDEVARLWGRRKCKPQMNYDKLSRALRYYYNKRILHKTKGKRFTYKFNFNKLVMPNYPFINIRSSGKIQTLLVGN
Summary of the method: as §1

ETV6 = ETV6 (Homo sapiens, UniProt P41212 1-452); conditions: protein: recombinant; tags: N-terminal GST; dsDNA, one strand shown
Summary of the method: as §1

Chain of ELF4 (Q99607 whole entry): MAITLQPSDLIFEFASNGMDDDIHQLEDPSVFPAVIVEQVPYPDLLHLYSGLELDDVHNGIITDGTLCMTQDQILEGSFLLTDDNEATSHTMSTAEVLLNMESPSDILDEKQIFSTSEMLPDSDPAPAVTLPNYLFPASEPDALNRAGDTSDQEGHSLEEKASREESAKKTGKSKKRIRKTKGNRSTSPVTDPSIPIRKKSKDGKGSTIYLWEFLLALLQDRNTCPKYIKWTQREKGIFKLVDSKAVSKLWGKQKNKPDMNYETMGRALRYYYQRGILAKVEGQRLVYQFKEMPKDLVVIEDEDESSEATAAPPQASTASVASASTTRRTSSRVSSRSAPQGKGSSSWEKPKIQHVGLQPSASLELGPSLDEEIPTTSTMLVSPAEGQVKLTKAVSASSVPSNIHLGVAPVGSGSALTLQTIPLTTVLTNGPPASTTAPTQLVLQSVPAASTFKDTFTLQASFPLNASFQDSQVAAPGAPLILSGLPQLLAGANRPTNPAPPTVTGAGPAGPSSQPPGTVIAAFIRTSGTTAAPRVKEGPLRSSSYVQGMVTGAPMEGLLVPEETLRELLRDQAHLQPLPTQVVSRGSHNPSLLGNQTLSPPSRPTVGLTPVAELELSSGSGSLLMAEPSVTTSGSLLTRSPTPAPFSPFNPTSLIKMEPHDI
Chain of ETV5 (P41161 whole entry): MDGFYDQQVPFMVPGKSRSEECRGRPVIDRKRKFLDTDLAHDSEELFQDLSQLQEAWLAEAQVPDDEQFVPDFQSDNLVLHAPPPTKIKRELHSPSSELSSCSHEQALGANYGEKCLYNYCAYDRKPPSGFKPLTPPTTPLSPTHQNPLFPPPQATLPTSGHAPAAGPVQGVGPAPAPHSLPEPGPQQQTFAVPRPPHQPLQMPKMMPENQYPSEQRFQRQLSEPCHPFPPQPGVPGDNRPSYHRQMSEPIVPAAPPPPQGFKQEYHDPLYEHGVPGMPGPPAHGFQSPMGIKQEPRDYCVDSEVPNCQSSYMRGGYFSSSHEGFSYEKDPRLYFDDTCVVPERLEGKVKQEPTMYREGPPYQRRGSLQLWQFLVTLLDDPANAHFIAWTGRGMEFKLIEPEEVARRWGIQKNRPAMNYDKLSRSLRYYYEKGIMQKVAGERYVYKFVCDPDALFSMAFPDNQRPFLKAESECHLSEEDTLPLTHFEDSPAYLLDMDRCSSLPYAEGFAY
Chain of ETV1 (P50549 whole entry): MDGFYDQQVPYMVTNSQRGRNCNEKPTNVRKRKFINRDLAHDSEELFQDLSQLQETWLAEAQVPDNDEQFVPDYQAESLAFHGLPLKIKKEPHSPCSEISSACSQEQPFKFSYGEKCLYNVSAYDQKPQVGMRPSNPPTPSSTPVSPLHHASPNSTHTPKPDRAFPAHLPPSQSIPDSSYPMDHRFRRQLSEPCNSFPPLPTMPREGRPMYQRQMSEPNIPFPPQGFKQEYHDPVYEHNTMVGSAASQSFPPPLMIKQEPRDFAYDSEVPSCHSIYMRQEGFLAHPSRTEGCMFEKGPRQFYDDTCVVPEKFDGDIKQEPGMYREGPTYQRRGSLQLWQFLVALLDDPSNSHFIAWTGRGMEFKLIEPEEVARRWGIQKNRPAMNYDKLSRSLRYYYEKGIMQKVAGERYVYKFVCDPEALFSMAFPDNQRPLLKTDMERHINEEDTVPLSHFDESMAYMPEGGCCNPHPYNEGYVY
Chain of HSF1 (Q00613 whole entry): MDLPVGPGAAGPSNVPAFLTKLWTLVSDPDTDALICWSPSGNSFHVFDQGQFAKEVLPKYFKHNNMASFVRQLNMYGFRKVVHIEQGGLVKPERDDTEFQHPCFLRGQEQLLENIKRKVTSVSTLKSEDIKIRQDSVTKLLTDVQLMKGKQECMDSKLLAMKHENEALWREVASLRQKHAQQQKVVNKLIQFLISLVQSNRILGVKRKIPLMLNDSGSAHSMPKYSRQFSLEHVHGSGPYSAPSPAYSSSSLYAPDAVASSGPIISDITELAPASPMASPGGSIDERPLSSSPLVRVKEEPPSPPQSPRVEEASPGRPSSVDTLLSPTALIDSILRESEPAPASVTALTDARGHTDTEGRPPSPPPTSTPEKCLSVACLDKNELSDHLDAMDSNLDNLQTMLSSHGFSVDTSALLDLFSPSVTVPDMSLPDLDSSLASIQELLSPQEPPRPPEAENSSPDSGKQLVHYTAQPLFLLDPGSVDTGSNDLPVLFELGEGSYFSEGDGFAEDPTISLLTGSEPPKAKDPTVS
Chain of ETV6 (P41212 whole entry): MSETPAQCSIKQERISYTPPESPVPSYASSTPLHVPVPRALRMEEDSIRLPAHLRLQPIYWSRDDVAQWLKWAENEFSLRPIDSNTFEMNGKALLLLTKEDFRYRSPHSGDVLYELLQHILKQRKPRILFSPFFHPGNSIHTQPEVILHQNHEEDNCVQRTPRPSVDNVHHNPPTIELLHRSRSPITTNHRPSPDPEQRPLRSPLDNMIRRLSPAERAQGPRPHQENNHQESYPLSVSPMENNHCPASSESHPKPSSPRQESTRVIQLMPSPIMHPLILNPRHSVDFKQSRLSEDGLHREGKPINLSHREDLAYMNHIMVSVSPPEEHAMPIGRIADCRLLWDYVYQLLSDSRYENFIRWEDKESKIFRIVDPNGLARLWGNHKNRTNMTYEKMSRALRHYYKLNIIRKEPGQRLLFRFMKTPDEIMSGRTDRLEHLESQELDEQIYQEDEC

GTCTCT
binding signal (FEV): 1.15 fold enrichment (6-mer frequency, TF over GST control) | binding signal (ETV5): 1.14 fold enrichment (6-mer frequency, TF over GST control) | binding signal (HSF1): 1.12 fold enrichment (6-mer frequency, TF over GST control) | binding signal (SPIC): 1.33 fold enrichment (6-mer frequency, TF over GST control) | binding signal (ELF4): 1.33 fold enrichment (6-mer frequency, TF over GST control) | binding signal (ELK4): 1.18 fold enrichment (6-mer frequency, TF over GST control) | binding signal (ETV2): 1.24 fold enrichment (6-mer frequency, TF over GST control) | binding signal (ELF3): 1.11 fold enrichment (6-mer frequency, TF over GST control) | binding signal (ETV1): 1.27 fold enrichment (6-mer frequency, TF over GST control) | binding signal (ERF): 1.16 fold enrichment (6-mer frequency, TF over GST control) | binding signal (ETV3L): 1.35 fold enrichment (6-mer frequency, TF over GST control) | binding signal (ETS2): 1.32 fold enrichment (6-mer frequency, TF over GST control) | binding signal (SPDEF): 1.15 fold enrichment (6-mer frequency, TF over GST control) | binding signal (ETV7): 1.02 fold enrichment (6-mer frequency, TF over GST control) | binding signal (ELF5): 1.11 fold enrichment (6-mer frequency, TF over GST control) | binding signal (ETV3): 1.27 fold enrichment (6-mer frequency, TF over GST control) | binding signal (ETV6): 1.19 fold enrichment (6-mer frequency, TF over GST control)
